Hits are enriched below; roughly 3.4% of the tested compounds scored in any of these assays.
TRPM1 prom inh – inhibitors of MITF-driven TRPM1 promoter in melanoma cells; SK-MEL-5 TRPM1 promoter luciferase, 24 h; inhibition, % at 12.5 µM; AID 488899; 0.83% of 330,000 active;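 active = mean inhibition across replicates of 60% or more, whatever share of single replicates reaches that level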
HIF-2a inh – HIF-2a inhibition; 786-0 RCC cells HIF-2a reporter, luciferase luminescence, overnight; inhibition, % at 18.8 µM; 0.72% of 360,000 active; AID 624352;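 active = inhibition of the luminescence signal of 40% or more relative to plate controls, in a single-dose primary screen at 18.75 µM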
LMP1 NFkB inh – reduces LMP1-driven NF-kappaB luciferase signal. LMP1-induced NF-kappaB luciferase reporter cells, luminescence. inhibition, % at 12.5 µM. 0.69% of 350,000 active. AID 504558; in the data active = inhibition above about 41%;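 also: 0% = neutral control wells and 100% = reference inhibitor control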
TWEAK Fn14 block – inhibitors of TWEAK-Fn14 interaction signaling; TWEAK-stimulated Fn14 reporter cells, luciferase luminescence, 8 h; inhibition, % at 10 µM; 2% of 360,000 active; AID 1159606; in the data active = inhibition above about 50%
Shn3 inh set2 – Schnurri-3 reporter inhibition in Clone20 osteoblasts. 0.52% of 360,000 active. AID 588674. Clone20 osteoblast Shn3 3'UTR firefly luciferase, 24 h. inhibition, % at 12.5 µM;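 active = mean inhibition of at least 75% with every replicate also reaching 75%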;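 also: 0% = median of neutral control wells and 100% = pilot-screen positive control compound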
TROY signal inh – blocks TROY-dependent signaling in reporter cells | Q293 LMP1-TROYcd NF-kB luciferase reporter, 4 h | inhibition, % at 10 µM | 0.98% of 360,000 active | AID 1347056;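 active = compounds whose plate-normalised and pattern-corrected inhibition of the luciferase reporter signal at the single screening dose is 50% or more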
Numbers without * were called inactive; ? = inconclusive; nt = no result shown; ! = not confirmed by another sample.

SMILES | TRPM1 prom inh | HIF-2a inh | LMP1 NFkB inh | TWEAK Fn14 block | Shn3 inh set2 | TROY signal inh
CCn1nc(-c2cccs2)nc2c(=O)n(C)c(=O)nc1-2 | 100.5* | 79.7* | 33.0 | 73.4* | 97.1* | 66.4*
CCOP(=O)(Oc1ccccc1)c1c([N+](=O)[O-])cc(C(F)(F)F)cc1[N+](=O)[O-] (centres undefined) | 8.9 | 15.3 | 1.9 | 2.0 | -17.0 | 6.1
COc1cccc(NP(=O)(Oc2ccc(Cl)cc2)Oc2ccc(Cl)cc2)c1 | -10.9 | 12.6 | 0.7 | 10.1 | 10.0 | 17.7
CN1C2CCC1CC(OC(=O)c1cccc(O)c1)C2 (centres undefined) | -0.8 | 4.0 | 4.2 | 16.8 | 0.5 | -13.3
COc1ccc(C(=O)O)cc1OC | 2.0 | 6.8 | -6.9 | 12.2 | -11.1 | -6.3
COC(=O)C1=C(c2ccc(S(C)(=O)=O)cc2)C[C@@H]2CC[C@H]1N2C(=O)N1CCC(O)CC1 | -0.2 | 6.6 | -10.0 | 10.6 | -45.5 | -8.9
O=c1[nH]c(=S)[nH]c(O)c1N=Nc1ccc(S(=O)(=O)N2CCc3ccccc32)cc1 | 63.5* | 18.8 | 5.6 | 8.6 | -24.1 | 1.0
COC(=O)C1=C(c2ccc(OCc3ccccc3)cc2)C[C@@H]2CC[C@H]1N2C(=O)NCCCCc1ccccc1 | nt | -0.4 | -0.5 | 24.3 | 82.3 | 12.3
CCC1(C)OC(c2ccccc2)=C/C(=C/C=C2C(=O)NC(=O)NC2=O)O1 (centres undefined) | 12.3 | 14.0 | 4.7 | 7.8 | 8.4 | 24.2
Nc1cc(Cl)cc(C(=O)O)c1Cl | 0.3 | 14.0 | 0.5 | -21.9 | -5.4 | -23.0
Cc1ccc(/C=C2\C(=O)NC(=S)N(c3ccccc3F)C2=O)s1 | nt | 95.2* | 3.1 | 46.8 | 49.3 | -7.3
CC1CN=C(NCCc2ccccc2)S1 (centres undefined) | 1.1 | -2.7 | -11.6 | -12.2 | 19.2 | 3.7
O=C(O)COc1cc(Cl)c(Cl)cc1Cl | nt | -1.0 | nt | 2.5 | 4.6 | 2.9
C/C1=C\[C@@H](C)C/C=C/[C@H]2[C@@H]3O[C@]3(C)[C@@H](C)[C@H]3[C@H](Cc4c[nH]c5ccccc45)NC(=O)[C@]32C(=O)/C=C/C(=O)[C@@H]1O | nt | 76.3* | 19.2 | -125.1 | 87.8* | -52.6
Cc1oc(-c2ccc(F)cc2F)nc1CN1C[C@@H]2C[C@@H](C1)c1cccc(=O)n1C2 | 10.7 | 20.9 | 5.0 | -14.0 | 6.6 | 5.8
COC(=O)C1=C(c2ccc(OCc3ccccc3)c(F)c2)C[C@@H]2CC[C@H]1N2C | nt | -18.9 | -9.5 | 20.8 | -30.7 | 52.3*
C[C@]12CCC3C(CC[C@H]4C[C@@H](O)CC[C@]34C)C1=CC[C@@H]2O (some centres undefined) | nt | 3.4 | -1.0 | -22.1 | -10.2 | -10.3
COc1ccc2c3c1OC1C(=O)CC[C@@]4(O)[C@@H](C2)N(CC2CC2)CC[C@]314 (some centres undefined) | -4.5 | 18.8 | -1.8 | 7.3 | 4.8 | -4.9
Cc1cc(C)n(-c2ccc(NN=C(C#N)C#N)cc2)n1 | 6.7 | 2.7 | 57.5* | 84.1* | 11.1 | 65.3*
O=C(C[N+]12CCC(CC1)C(C(O)(c1ccccc1)c1ccccc1)C2)c1ccc(Br)cc1 (centres undefined) | -1.2 | -0.3 | -12.6 | 8.0 | 9.1 | -15.9
O=c1[nH]c2ccccc2n1C1CCN(C(CCc2ccccc2)c2nnnn2-c2ccc3c(c2)OCCO3)CC1 (centres undefined) | nt | -33.1 | nt | 69.9* | 60.1 | 58.7*
O=C([O-])c1ccc(-[n+]2c(-c3ccccc3)cc(-c3ccccc3)cc2-c2ccccc2)cc1 | 2.6 | 17.0 | 1.3 | -11.3 | 1.3 | -1.4
COC(=O)C1=C(c2ccc(F)cc2OCc2ccccc2)C[C@@H]2CC[C@H]1N2C | 3.7 | 3.6 | 1.2 | 3.3 | -7.6 | -35.0
C[N+]1(C)[C@@H]2CC[C@H]1CC(OC(=O)C(c1ccccc1)c1ccccc1)C2 (some centres undefined) | 1.4 | 12.3 | -2.0 | 15.0 | -12.1 | -1.3
Clc1ccc(C[n+]2c(-c3ccccc3)cc(-c3ccccc3)cc2-c2ccccc2)cc1 | 92.2* | 12.7 | ? | 73.3* | 76.9 | 50.9*
SMILES | TRPM1 prom inh | HIF-2a inh | LMP1 NFkB inh | TWEAK Fn14 block | Shn3 inh set2 | TROY signal inh
COc1ccc(NC(=O)N2C[C@@H]3C[C@@H](C2)c2cccc(=O)n2C3)c(OC)c1 | 10.2 | 8.4 | -2.5 | -32.0 | -4.0 | -1.3
CS(=O)(=O)c1ccc(C2=C(CNC(=O)c3cccs3)[C@H]3CC[C@@H](C2)N3CCOc2ccccc2)cc1 | nt | -4.9 | -3.2 | 3.7 | 8.5 | 7.2
CCCCn1c(NC(=O)c2ccco2)c(C(=O)OCC)c2nc3ccccc3nc21 | 5.4 | 0.4 | -11.3 | 48.3 | 8.5 | 52.5*
CCCc1nc2ccc(Br)cc2c(=O)n1-c1ccc([N+](=O)[O-])c(C(F)(F)F)c1 | 32.1 | -6.6 | 44.4* | 45.8 | 92.8* | 46.7
CN(C)[C@@H]1C(=O)C(C(N)=O)=C(O)[C@@]2(O)C(=O)C3=C(O)c4c(O)cccc4[C@@](C)(O)[C@H]3[C@H](O)[C@@H]12 | 1.6 | 9.1 | 89.6*! | -11.9 | -4.0 | -0.6
O=C(O)C1C2CCC(O2)C1C(=O)Nc1cccc(Br)c1 (centres undefined) | 7.4 | 4.3 | -4.5 | -1.4 | -22.1 | -27.6
CN1C(=O)/C(=C/c2cccn2-c2ccc3ccccc3c2)C(=O)NC1=S | ? | -1.1 | 19.0 | 8.3 | 28.5 | -2.1
Nc1cccc(SC2CC(=O)N(c3ccc(Cl)cc3C(=O)c3ccccc3)C2=O)c1 (centres undefined) | nt | 11.9 | 6.9 | 54.0* | 34.8 | 41.5
Cc1ccc(C)c(OCc2cc(C(=O)N3C[C@H]4C[C@@H](C3)c3cccc(=O)n3C4)no2)c1 | 13.7 | -14.0 | 0.9 | -0.6 | 7.0 | -3.0
O=C1C=CC(=O)C2C1C1(Cl)C(Cl)=C(Cl)C2(Cl)C1(Cl)Cl (centres undefined) | -4.5 | 22.9 | 3.8 | 56.7* | 33.0 | 46.0
CN1C2CCC1C(C(=O)O)C(OC(=O)c1ccccc1)C2 (centres undefined) | -0.6 | 15.3 | -3.8 | 1.6 | -8.5 | -11.1
CCCCC(CC)COCCCN=Cc1c(O)[nH]c(=S)[nH]c1=O (centres undefined) | nt | 25.1 | nt | 59.6* | 15.7 | 6.4
CCN1/C(=C\C=C\C2=[N+](CC)c3ccccc3C2(C)C)C(C)(C)c2ccccc21 | 102.2* | 73.7* | 70.8* | 100.0* | 96.2* | 65.4*
COc1ccc(-n2c(/C=C/c3ccc(O)c(OC)c3)nc3ccccc3c2=O)cc1 | 4.2 | 24.1 | -2.5 | 41.1 | 4.6 | 7.8
O=C(NN=Cc1ccc(N(CCCl)CCCl)cc1)c1cc(=O)[nH]c(=O)[nH]1 | -6.8 | 2.4 | 38.8 | 4.2 | 15.8 | 2.7
CCOC(=O)c1c(-n2c(C)cc(C=C3C(=O)NC(=S)NC3=O)c2C)sc2c1CCCC2 | 64.5* | 77.2* | 1.0 | 2.9 | 63.4 | -3.2
Cc1ccnc(-n2c(C)cc(C=C3C(=O)N(C)C(=S)N(C)C3=O)c2C)c1 | 6.1 | -2.3 | -3.8 | 87.0* | -5.7 | 1.1
C=CCN1C(=O)/C(=C/c2cccs2)C(=O)NC1=S | 19.0 | 42.7* | 5.9 | 4.8 | -17.5 | 11.0
Cc1cccc(N2C(=O)NC(=O)/C(=C\c3cnc(-c4ccccc4)nc3)C2=O)c1 | 4.6 | -7.7 | 18.0 | 9.5 | 22.6 | -20.2
CCOC(=O)c1c(N)n(Cc2ccco2)c2nc3ccccc3nc12 | 0.8 | 9.0 | -5.0 | 6.7 | 13.1 | 9.8
CCOC(=O)[C@]12Cc3cc(C)ccc3[C@H]1N(C1CCCCC1)C(=O)c1cc(OC)ccc12 | nt | 84.7* | nt | 100.7* | nt | 54.3*

Screening data deposited in PubChem by several laboratories.
